# In ChEMBL document CHEMBL3988442, “University of Dundee, Small-Polar-MMV Screening Library” (2021):
# For some of these results: Potency and affinity values are given separately.
# Experiments:
# Parameters in all cases: scale not given: direction of the effect not stated beside the values
# [1] = target: Protein translocase subunit SecA (Escherichia coli (strain K12)) (UniProt P10408); assay: Assay to Identify E. coli SecA ATPase Inhibitors; type: functional; settings: 30 µM
# [2] = target: T1, Ubiquitin-activating enzyme e1, putative (Leishmania donovani (strain BPK282A1)) (UniProt E9BSI1); assay: Leishmania donovani Ubiquitin Activating Enzyme (LdE1); type: functional; settings: 30 µM
# T1 sequence (whole entry): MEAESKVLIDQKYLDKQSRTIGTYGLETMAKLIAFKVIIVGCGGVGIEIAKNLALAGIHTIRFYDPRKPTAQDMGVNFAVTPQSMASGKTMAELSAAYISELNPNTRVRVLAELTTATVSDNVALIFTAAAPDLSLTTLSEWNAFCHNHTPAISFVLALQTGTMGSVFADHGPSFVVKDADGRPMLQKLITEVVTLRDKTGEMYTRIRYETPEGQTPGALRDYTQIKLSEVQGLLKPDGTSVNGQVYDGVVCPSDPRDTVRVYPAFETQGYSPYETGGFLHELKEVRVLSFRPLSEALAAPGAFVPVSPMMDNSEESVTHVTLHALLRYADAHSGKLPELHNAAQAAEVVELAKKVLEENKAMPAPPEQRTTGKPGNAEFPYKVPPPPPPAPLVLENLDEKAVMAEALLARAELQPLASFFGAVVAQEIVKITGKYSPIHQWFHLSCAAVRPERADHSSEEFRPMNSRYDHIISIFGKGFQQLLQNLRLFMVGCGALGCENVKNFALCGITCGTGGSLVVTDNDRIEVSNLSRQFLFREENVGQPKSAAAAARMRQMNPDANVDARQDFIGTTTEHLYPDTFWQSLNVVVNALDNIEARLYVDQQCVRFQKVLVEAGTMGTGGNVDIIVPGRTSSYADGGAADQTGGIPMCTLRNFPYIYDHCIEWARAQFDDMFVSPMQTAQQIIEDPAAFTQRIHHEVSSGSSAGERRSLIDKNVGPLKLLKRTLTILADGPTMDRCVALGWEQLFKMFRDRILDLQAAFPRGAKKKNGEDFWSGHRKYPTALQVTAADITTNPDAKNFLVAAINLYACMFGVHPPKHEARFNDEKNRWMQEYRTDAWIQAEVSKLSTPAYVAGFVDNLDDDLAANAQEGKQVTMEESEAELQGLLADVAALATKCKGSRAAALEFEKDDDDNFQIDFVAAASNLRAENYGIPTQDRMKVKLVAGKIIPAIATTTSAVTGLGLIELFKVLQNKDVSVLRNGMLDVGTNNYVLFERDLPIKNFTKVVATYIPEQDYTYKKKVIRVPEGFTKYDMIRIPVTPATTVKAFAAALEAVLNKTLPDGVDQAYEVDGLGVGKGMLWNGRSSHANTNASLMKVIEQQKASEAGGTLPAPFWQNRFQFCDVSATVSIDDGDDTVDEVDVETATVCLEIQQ
# [3] = target: AMP-activated protein kinase, AMPK (Homo sapiens) (UniProt P54646+O43741+P54619+Q9UGJ0+Q9Y478+Q13131+Q9UGI9); assay: AMP-dependent Kinase enzyme assay. An in vitro enzyme assay that detects ADP turnover that is directly proportional to AMPK activity. This uses naive AMPK that is activated during the assay with MK-8722; type: functional; settings: 30 µM
# [4] = target: Sialic acid-binding Ig-like lectin 9 (Homo sapiens) (UniProt Q9Y336); assay: Hs-Siglec9 ALPHAscreen SOP 20170721; settings: 10 µM
# Trypanosoma cruzi = assay: Trypanosoma cruzi phosphomannomutase and mannose-1-phosphate guanylyltransferase assay; type: functional; settings: 10 µM
# [5] = target: T2, Arginase-2, mitochondrial (Homo sapiens) (UniProt P78540); assay: in vitro enzyme assay to detect the production of urea directly proportional to the activity of Arginase II; type: functional; settings: 33.3 µM; also: in the data most compounds retested in dose-response had high values
# T2 sequence (whole entry): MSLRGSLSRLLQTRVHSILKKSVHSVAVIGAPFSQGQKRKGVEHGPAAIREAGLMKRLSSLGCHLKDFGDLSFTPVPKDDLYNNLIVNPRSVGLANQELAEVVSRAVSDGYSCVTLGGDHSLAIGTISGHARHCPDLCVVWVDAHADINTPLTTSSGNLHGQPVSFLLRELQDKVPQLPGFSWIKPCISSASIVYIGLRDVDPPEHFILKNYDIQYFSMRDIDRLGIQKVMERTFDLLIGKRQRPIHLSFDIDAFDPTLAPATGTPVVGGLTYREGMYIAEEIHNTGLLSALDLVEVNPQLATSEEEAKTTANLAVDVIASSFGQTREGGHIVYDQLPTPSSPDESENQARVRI
# [6] = target: T3, Proteasome subunit beta (Trypanosoma cruzi) (UniProt O96673); assay: Trypanosoma cruzi proteasome chymotrypsin-like activity (TcProtChymo) assay.; also: in the data most compounds retested in dose-response had high values; type: functional; settings: 9.37 µM
# T3 sequence (whole entry): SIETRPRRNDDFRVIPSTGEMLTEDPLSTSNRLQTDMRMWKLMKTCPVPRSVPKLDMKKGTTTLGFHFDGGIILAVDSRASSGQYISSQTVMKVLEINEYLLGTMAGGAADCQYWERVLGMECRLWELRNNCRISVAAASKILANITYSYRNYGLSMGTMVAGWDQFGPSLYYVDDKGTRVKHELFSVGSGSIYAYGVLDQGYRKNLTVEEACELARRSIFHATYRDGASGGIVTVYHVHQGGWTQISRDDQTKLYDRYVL
# Homo sapiens = species on record: Homo sapiens; assay: To identify inhibition of the IFN signalling (Jak-Stat) pathway via expression of an eGFP reporter gene under the control of an IFN-stimulated response element (ISRE) containing MxA promoter.; type: functional; settings: 30 µM
# [7] = target: T4, Tyrosyl-tRNA synthetase, putative (Trypanosoma cruzi (strain CL Brener)) (UniProt Q4DSP6); assay: Trypanosoma cruzi tyrosyl tRNA synthetase (TcYRS) _High Tyrosine SOP; type: functional; settings: 30 µM; also: in the data most compounds retested in dose-response had high values
# T4 sequence (whole entry): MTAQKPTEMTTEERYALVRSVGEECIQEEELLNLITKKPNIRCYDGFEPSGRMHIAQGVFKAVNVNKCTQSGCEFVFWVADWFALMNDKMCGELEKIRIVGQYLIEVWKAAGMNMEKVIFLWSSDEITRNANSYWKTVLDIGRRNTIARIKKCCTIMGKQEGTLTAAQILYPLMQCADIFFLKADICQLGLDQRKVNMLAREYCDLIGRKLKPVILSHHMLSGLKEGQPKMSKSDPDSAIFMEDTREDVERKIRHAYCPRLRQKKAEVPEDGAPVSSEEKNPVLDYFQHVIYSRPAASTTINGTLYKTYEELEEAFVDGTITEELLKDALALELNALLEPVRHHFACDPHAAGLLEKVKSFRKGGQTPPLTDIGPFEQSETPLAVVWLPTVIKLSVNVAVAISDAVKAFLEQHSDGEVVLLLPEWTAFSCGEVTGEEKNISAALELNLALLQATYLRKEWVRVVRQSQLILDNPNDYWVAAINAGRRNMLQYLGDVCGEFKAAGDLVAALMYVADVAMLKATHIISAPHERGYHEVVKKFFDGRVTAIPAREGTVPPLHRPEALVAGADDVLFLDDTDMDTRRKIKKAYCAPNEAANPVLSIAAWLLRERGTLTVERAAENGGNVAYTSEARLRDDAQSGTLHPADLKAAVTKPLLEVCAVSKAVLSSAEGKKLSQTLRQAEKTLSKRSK
# [8] = target: T4, Tyrosyl-tRNA synthetase, putative (Trypanosoma cruzi (strain CL Brener)); assay: Trypanosoma cruzi tyrosyl tRNA synthetase (TcYRS) SOP; type: functional; settings: 30 µM
# [9] = target: Chromo domain-containing protein 1 (Saccharomyces cerevisiae (strain ATCC 204508 / S288c) (Baker's yeast)) (UniProt P32657); assay: ScCHD-1 Enzyme Inhibition Assay; type: functional; settings: 30 µM; also: in the data most compounds retested in dose-response had high values
# Chain of Chromo domain-containing protein 1 (Saccharomyces cerevisiae (strain ATCC 204508 / S288c) (Baker's yeast)) (P32657 whole entry, the tested form may be a part): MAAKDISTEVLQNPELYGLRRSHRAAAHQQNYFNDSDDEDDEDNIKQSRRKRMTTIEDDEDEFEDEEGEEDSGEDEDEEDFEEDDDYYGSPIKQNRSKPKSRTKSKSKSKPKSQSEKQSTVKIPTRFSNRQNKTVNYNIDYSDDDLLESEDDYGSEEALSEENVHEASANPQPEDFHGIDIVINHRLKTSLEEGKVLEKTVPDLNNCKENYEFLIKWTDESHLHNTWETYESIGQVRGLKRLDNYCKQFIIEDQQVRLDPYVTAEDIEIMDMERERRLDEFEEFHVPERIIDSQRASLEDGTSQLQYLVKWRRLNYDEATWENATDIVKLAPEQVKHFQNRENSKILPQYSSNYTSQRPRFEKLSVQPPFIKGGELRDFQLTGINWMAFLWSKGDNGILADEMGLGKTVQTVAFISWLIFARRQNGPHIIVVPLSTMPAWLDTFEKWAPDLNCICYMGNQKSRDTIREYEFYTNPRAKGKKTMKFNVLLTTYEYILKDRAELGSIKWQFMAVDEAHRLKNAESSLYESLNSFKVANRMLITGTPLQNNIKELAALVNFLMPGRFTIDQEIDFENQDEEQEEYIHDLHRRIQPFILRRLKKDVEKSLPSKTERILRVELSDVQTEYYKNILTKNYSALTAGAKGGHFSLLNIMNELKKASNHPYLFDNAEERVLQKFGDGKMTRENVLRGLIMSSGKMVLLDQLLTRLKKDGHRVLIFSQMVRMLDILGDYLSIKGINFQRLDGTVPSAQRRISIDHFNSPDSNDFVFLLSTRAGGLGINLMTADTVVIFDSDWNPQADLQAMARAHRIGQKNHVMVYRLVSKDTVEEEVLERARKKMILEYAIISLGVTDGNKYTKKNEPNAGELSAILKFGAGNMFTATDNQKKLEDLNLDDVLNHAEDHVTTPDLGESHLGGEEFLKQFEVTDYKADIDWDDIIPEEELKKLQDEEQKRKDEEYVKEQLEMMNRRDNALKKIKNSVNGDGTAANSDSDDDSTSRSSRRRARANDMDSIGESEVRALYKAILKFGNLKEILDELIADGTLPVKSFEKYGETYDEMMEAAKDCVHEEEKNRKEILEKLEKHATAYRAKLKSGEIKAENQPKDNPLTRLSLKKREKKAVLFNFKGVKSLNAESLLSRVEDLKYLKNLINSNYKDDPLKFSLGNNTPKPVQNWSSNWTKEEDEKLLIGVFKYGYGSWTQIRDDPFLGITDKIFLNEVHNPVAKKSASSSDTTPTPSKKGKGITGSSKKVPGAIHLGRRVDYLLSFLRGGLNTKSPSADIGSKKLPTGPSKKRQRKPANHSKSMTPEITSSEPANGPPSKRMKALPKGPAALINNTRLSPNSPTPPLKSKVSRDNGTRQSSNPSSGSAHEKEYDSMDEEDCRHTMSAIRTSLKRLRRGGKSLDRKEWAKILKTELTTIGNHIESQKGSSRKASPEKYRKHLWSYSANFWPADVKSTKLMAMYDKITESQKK
# Chain of Protein translocase subunit SecA (Escherichia coli (strain K12)) (P10408 whole entry): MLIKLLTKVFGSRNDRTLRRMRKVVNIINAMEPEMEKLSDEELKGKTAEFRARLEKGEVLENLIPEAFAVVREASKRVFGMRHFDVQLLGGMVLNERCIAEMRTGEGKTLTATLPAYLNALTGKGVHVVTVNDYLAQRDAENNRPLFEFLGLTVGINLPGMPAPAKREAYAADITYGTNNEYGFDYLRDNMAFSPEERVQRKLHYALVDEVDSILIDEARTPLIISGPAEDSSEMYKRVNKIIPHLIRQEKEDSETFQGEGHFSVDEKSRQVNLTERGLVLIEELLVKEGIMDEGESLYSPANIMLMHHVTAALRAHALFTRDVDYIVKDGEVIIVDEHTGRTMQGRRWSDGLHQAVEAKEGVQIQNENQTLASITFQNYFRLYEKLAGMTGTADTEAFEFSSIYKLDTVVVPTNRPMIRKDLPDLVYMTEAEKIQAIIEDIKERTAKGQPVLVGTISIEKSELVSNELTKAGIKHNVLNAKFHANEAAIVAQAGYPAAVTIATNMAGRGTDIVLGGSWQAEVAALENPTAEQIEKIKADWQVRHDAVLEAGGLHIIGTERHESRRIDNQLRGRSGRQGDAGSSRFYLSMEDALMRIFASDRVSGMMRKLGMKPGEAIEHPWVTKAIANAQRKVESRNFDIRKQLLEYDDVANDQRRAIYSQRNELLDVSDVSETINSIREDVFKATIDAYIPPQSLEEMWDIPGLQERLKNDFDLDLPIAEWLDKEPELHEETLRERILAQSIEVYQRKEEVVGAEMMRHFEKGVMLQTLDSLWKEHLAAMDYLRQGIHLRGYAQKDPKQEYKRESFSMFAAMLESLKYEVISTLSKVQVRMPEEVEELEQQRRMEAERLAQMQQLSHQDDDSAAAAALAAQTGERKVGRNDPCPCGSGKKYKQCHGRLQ
# Chain of Sialic acid-binding Ig-like lectin 9 (Homo sapiens) (Q9Y336 whole entry): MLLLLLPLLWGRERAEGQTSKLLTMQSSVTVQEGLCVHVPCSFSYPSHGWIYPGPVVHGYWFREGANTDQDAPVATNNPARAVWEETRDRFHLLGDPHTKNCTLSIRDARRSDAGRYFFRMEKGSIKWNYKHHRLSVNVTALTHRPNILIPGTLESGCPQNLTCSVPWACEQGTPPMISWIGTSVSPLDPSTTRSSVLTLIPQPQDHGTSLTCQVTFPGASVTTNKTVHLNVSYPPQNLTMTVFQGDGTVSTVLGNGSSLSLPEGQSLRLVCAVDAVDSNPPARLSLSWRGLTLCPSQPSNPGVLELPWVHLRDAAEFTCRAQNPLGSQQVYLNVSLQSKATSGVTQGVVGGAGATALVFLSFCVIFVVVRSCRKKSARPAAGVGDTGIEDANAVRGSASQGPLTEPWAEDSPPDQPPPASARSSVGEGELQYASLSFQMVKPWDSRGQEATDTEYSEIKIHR
SMILES,Percent Effect [1] [%],Percent Effect [2] [%],Percent Effect [3] [%],Percent Effect [4] [%],Percent Effect (Trypanosoma cruzi) [%],Percent Effect [5] [%],Percent Effect [6] [%],Percent Effect (Homo sapiens) [%],Percent Effect [7] [%],Percent Effect [8] [%],Percent Effect [9] [%]
CCCN(CCO)C(=O)C1CCC(=O)N(CCc2ccc(Cl)cc2)C1 (stereo not given),0.568,6.94,1.97,-2.89,2.23,3.53,8.77,-9.44,4.21,7.69,-5.01
Cn1cc(CN2CC[C@@H]3[C@@H](CCC(=O)N3CCC3=CCCCC3)C2)cn1,-5.13,8.22,4.85,0.26,0.992,-2.79,10.7,-22.4,0,1.24,1.06
CN(C)C1CCN(C(=O)NCc2ccccc2Cn2cncn2)CC1,-2.11,10.8,-1.1,10.9,7.72,6.19,12.2,18.3,7.94,17.1,-1.22
Cc1n[nH]c(C(=O)NCc2ccnc(OCC(F)(F)F)c2)c1Br,-4.7,23.7,-2.47,1.14,8.08,-0.383,18.4,5.22,6.37,24.4,-11.1
CCS(=O)(=O)N1CCC2(CC1)CC(Oc1ccccn1)CO2 (stereo not given),-0.483,10.4,4.49,-1.15,-5.23,7.1,11,17.8,2.12,3.85,-7.08
NC(=O)C1CN(C(=O)Nc2ccccc2-c2cccs2)CCO1 (stereo not given),-6.75,18.9,-3.93,20.2,5.66,-2.4,-3.23,6.89,2.97,18.3,-6.91
Cc1ccsc1CN(Cc1ccccn1)CC(C)C,-2.24,1.39,-11.5,11.7,4.76,8.39,8.95,-27.8,7.37,7.69,-1.62
Cc1nc(C2CCCN2CCCS(=O)(=O)N(C)C)no1 (stereo not given),-4.22,28.9,-4.98,-5.59,2.26,-0.383,13.4,10.9,-5.39,17.1,-9.28
CCNc1cc2c(nn1)CCN(C(=O)c1cccc3c1OCCO3)C2,-5.14,7.79,-15.3,14.1,5.99,-6.76,15.4,1.1,5.83,14.6,-10.8
Cc1cc2nc(SCC(=O)N3CCCC3)n(C(C)C)c(=O)c2[nH]1,-2.21,21.1,-3.68,-13.3,2.63,-1.18,19.5,17.9,1.06,10.4,-6.22
CN1CCCC1c1cccc(Cc2ccccc2F)n1 (stereo not given),-3.07,-20.3,13.4,1.77,-0.79,-3.02,-1.87,49.3,14,11.7,0.4
COCC(=O)N1CCC(c2cccc(Cc3ccc(F)cc3)n2)CC1,0.623,9.46,7.38,-1.91,-6.13,3.94,5.15,22.7,2.15,11.7,-12.4
COCCn1ccnc1C1CCCN(C(=O)CSCC2CC2)C1 (stereo not given),-1.08,6.94,-7.23,-0.00565,4.37,0,19.1,1.07,3.16,7.69,-0.19
COCCc1noc(CN(C)C(=O)c2cccc(N3CCCC3=O)c2)n1,-2.59,-2.53,0.707,3.91,-1.23,-0.38,-0.246,-3.22,-0.493,-3.8,-1.74
O=C(c1ccn(-c2cccc(F)c2)n1)N1CCCC(n2cccn2)C1 (stereo not given),-4.17,2.6,4.13,0.275,5.78,-1.05,13.3,2.64,0,7.06,-16.1
CC(OCC1CC1)C(=O)N1CCCN(c2ncccc2C#N)CC1 (stereo not given),-5.69,23.7,-5.36,-8.93,-0.0934,-8.99,2.79,-5.09,6.4,-8.64,-5.69
Cc1cnn(CC2CCCN2C(=O)c2cc3ccccc3[nH]2)c1 (stereo not given),-8.63,13,-0.229,-0.244,7.74,-1.05,7.2,1.95,3.81,11.8,-12.1
CCc1nc2n(n1)CC(Nc1cc(C)nc3ncnn13)CC2 (stereo not given),-3.29,8.22,-10.8,12.4,5.68,8.64,14.4,18.4,3.23,12.5,-7.89
COc1ccccc1OCc1cc(C(=O)N2CC(O)C2)n[nH]1,-4.46,4.17,141,-2.11,-0.875,3.09,6.49,1.4,4.21,10.3,-1.24
CC(C)C(=O)N1CCC(c2nc(O)cc(-c3ccncc3)n2)CC1,-5,25.7,5.51,-2.98,3.16,-2.09,10.9,14.4,5.38,11.7,-14.2
